For 9 compounds, growth results are on record in PubChem BioAssay (NCI).

Some test systems named below: NCI-H23 lung; NCI-H226 lung; NCI-H322M lung; HOP-62 NSCLC; NCI-H460 lung; HOP-92 NSCLC; NCI-H522 lung; 786-0 renal; COLO 205 colon; DU-145 prostate; K-562 leukemia; MDA-MB-231 breast; RXF 393 renal; SF-268 CNS; SF-295 CNS; SF-539 CNS; UACC-257 melanoma; M14 melanoma; MALME-3M melanoma; A549/ATCC NSCLC.
What all share (experiment): NCI-60 one-dose screen, 48 h (100 = growth as untreated, 0 = no growth, -100 = all killed)
Holding throughout (settings): 10 µM

About 83,000 compounds went through this panel and 20% of them were active in at least one assay; those are over-represented in the sample as a whole.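 A percent growth of 40 corresponds to 60% growth inhibition; 0 means no net growth; -100 means all cells died. Active threshold: below 10.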 Unmarked numbers belong to inactive results. The source made the active and inactive calls.

As for `CCOc1nc(-c2ccccc2)cc2c(O)c(C(=O)NCCCO)[nH]c(=O)c12`, the growth in the assay on NCI-H23 lung is 103%; in the assay with NCI-H226 lung, 94.7%; in the assay with NCI-H322M lung, 106%; in the assay on HOP-62 NSCLC, 91.1%; in the assay with NCI-H460 lung it was 110%; in the assay on HOP-92 NSCLC, 66%. In addition, the growth is 77.4% in the assay on NCI-H522 lung; 106% in the assay on 786-0 renal; 118% with COLO 205 colon; 100% with DU-145 prostate; 111% in the assay on K-562 leukemia; 102% in the assay on MDA-MB-231 breast. Moreover, the growth is 63.2% in the assay with RXF 393 renal; 103% with SF-268 CNS; 77.5% in the assay with SF-295 CNS; 93.9% in the assay on SF-539 CNS; 122% in the assay on UACC-257 melanoma; 94.4% in the assay with M14 melanoma.
As to `COc1ccc(-c2nnc(COc3ccc(NC(=O)Nc4ccccc4)cc3F)o2)cc1`, the growth was 92.4% in the assay on NCI-H23 lung; 95.2% in the assay with NCI-H226 lung; 90.1% in the assay on NCI-H322M lung; 89.2% in the assay with HOP-62 NSCLC; 84.4% in the assay with NCI-H460 lung; 52.2% in the assay on HOP-92 NSCLC. Besides, the growth with NCI-H522 lung was 52.5%; with 786-0 renal, 79.1%; in the assay on COLO 205 colon it was 110%; in the assay on DU-145 prostate, 83.3%; with K-562 leukemia, 71.8%; with MALME-3M melanoma, 84.1%. Besides, the growth with MDA-MB-231 breast is 74.8%; in the assay with RXF 393 renal it was 94.5%; in the assay with SF-268 CNS it was 78.6%; with SF-295 CNS, 98.6%; in the assay with SF-539 CNS, 86.4%; in the assay with UACC-257 melanoma it was 96.8%. The growth in the assay with M14 melanoma is 89.8%.
Take `O=C(N/N=C/c1ccccc1O)c1ccccc1`: the growth with NCI-H23 lung was 41.3%; in the assay on NCI-H226 lung, 27.2%; in the assay with NCI-H322M lung, 34.3%; with HOP-62 NSCLC it was 38.9%; in the assay with NCI-H460 lung, 9.53% (active); in the assay on HOP-92 NSCLC, 7.78% (active). The growth in the assay on NCI-H522 lung is -4.7% (active); in the assay on 786-0 renal, 17.9%; with COLO 205 colon, 19.3%; in the assay with DU-145 prostate, 32.4%; in the assay on K-562 leukemia it was 15.8%; in the assay with MDA-MB-231 breast, 32.5%. In addition, the growth was 41.2% with RXF 393 renal; 30% in the assay on SF-268 CNS; 26% in the assay with SF-295 CNS; 27.9% in the assay with SF-539 CNS; -8.71% (active) in the assay on UACC-257 melanoma; 26.5% in the assay on M14 melanoma.
For `Cc1ccc([P+](Cc2ccc([N+](=O)[O-])cc2)(c2ccc(C)cc2)c2ccc(C)cc2)cc1`, the growth in the assay on NCI-H23 lung was 41%; with NCI-H226 lung it was 80.6%; in the assay with NCI-H322M lung, 69.3%; with HOP-62 NSCLC it was 70.8%; with HOP-92 NSCLC, -19.6% (active); with NCI-H522 lung, 0.971% (active). The growth with A549/ATCC NSCLC is 81%; in the assay on 786-0 renal it was 82.4%; in the assay with COLO 205 colon it was 7.68% (active); with DU-145 prostate, 78.3%; in the assay on K-562 leukemia, 11.2%; in the assay on MALME-3M melanoma, -15% (active). Besides, the growth in the assay on MDA-MB-231 breast was 41.6%; in the assay with RXF 393 renal, 67.2%; with SF-268 CNS, 54.2%; with SF-295 CNS, 45.2%; in the assay on SF-539 CNS, 69%; in the assay on UACC-257 melanoma it was -14.6% (active). Besides, the growth in the assay on M14 melanoma was 19%.
Regarding `CCOC(=O)C(=O)Cc1cccnn1`, the growth in the assay with NCI-H23 lung is 101%; with NCI-H226 lung, 95.2%; in the assay on NCI-H322M lung it was 109%; with HOP-62 NSCLC, 103%; in the assay with HOP-92 NSCLC it was 86.1%; with NCI-H522 lung, 97.2%. For the same compound, the growth was 96.4% in the assay on 786-0 renal; 102% in the assay with COLO 205 colon; 113% in the assay with DU-145 prostate; 110% with K-562 leukemia; 96.4% in the assay on MDA-MB-231 breast; 102% with RXF 393 renal. For the same compound, the growth was 113% in the assay with SF-268 CNS; 139% in the assay with SF-295 CNS; 92.4% in the assay with SF-539 CNS; 96.2% with UACC-257 melanoma; 103% in the assay on M14 melanoma.
Consider `CC(=O)Oc1c(C)c(C)c2c(c1C)CCC(C)(CC(=O)OCCCCCCCCCCC[P+](c1ccccc1)(c1ccccc1)c1ccccc1)O2` (stereo not given), for which the growth with NCI-H23 lung was -52.2% (active); in the assay on NCI-H226 lung, 13.2%; in the assay with NCI-H322M lung it was 13.7%; in the assay with HOP-62 NSCLC it was -84.7% (active); in the assay with HOP-92 NSCLC it was -85.4% (active); in the assay with NCI-H522 lung, -78.5% (active). For the same compound, the growth is -72% (active) with A549/ATCC NSCLC; -92% (active) in the assay with 786-0 renal; -73.9% (active) with COLO 205 colon; -71.5% (active) in the assay on DU-145 prostate; -33.9% (active) in the assay on K-562 leukemia; -66.3% (active) in the assay on MALME-3M melanoma. For the same compound, the growth with MDA-MB-231 breast is -88.9% (active); in the assay on RXF 393 renal it was -89.5% (active); in the assay with SF-268 CNS it was -72.3% (active); in the assay with SF-295 CNS, -79.8% (active); in the assay with SF-539 CNS, -93.6% (active); in the assay on UACC-257 melanoma, -80.5% (active). In addition, the growth in the assay with M14 melanoma was -87.5% (active).
In the case of `CC(=O)Oc1ccc(C2=Cc3ccc(OC(C)=O)cc3OC2C)cc1` (stereo not given), the growth was 49.3% in the assay on NCI-H23 lung; 82.9% with NCI-H226 lung; 98.2% in the assay with NCI-H322M lung; 81.8% with HOP-62 NSCLC; 69.4% in the assay with HOP-92 NSCLC; 17.2% in the assay with NCI-H522 lung. Moreover, the growth is 61.5% in the assay on A549/ATCC NSCLC; 47.5% with 786-0 renal; 102% with COLO 205 colon; 62.8% in the assay on DU-145 prostate; 28.4% with K-562 leukemia; 67.9% in the assay on MDA-MB-231 breast. Moreover, the growth was 68.9% in the assay on RXF 393 renal; 57.9% in the assay with SF-268 CNS; 69.9% in the assay on SF-295 CNS; 28% with SF-539 CNS; 81.3% in the assay on UACC-257 melanoma; 49.8% in the assay on M14 melanoma.
Turning to `C/C(=N\NC(=O)c1sc(=S)n(C)c1N)c1cc2ccccc2o1`, the growth in the assay with NCI-H23 lung is 71.6%; with NCI-H226 lung it was 73.9%; with NCI-H322M lung it was 45.4%; in the assay with HOP-62 NSCLC it was 69.4%; in the assay on HOP-92 NSCLC, 58.8%; in the assay with NCI-H522 lung it was 36.2%. Besides, the growth with A549/ATCC NSCLC is 45.4%; in the assay on 786-0 renal it was 57.3%; with COLO 205 colon, 107%; with DU-145 prostate it was 77.4%; with K-562 leukemia it was -10.9% (active); in the assay on MALME-3M melanoma, 99.3%. The growth in the assay with MDA-MB-231 breast is 36%; in the assay on SF-268 CNS, 55.9%; with SF-295 CNS, -20.6% (active); in the assay on SF-539 CNS, 71.9%; with UACC-257 melanoma it was 56.5%; in the assay with M14 melanoma, 40.8%.
On to `CCN(CC)CCOC(=O)c1ccc(NC(=O)Nc2cccc(Cl)c2)cc1`, for which the growth is 95.8% in the assay with NCI-H23 lung; 99.6% in the assay on NCI-H226 lung; 103% in the assay on NCI-H322M lung; 93.4% with HOP-62 NSCLC; 85.1% in the assay on HOP-92 NSCLC; 86.7% with NCI-H522 lung. In addition, the growth in the assay with A549/ATCC NSCLC is 91.4%; in the assay on 786-0 renal it was 95.5%; in the assay with COLO 205 colon, 105%; in the assay on DU-145 prostate, 105%; with K-562 leukemia, 91.1%; in the assay with MALME-3M melanoma, 97.6%. Further, the growth in the assay on MDA-MB-231 breast was 93.7%; with RXF 393 renal it was 99.4%; with SF-268 CNS, 97.3%; in the assay with SF-295 CNS, 93%; in the assay on SF-539 CNS it was 98.7%; in the assay with UACC-257 melanoma, 91%. Moreover, the growth with M14 melanoma is 103%.
